For 33 molecules, Potency results are on record in PubChem BioAssay (Tox21).

Values joined by “and” are separate entries in the source; they are usually repeats but may differ in a detail not shown here. Equal entries are not always repeated. Inconclusive results are not listed. A call without a number means that no potency is given here. Some structures have more than one record in an assay (separate samples or runs), and their calls can disagree. Active and inactive are the calls of the source. Calls follow the shape of the full dose curve.

The experiment in a line: Nuclear factor erythroid 2-related factor 2/antioxidant responsive element (Nrf2/ARE) small molecule agonists: luciferase reporter gene qHTS assay in human keratinocytes (AID 1919969). Also: nearly all actives have a fitted effect of over 35% in size. On the technique in general: Reporter assays use an easily measured gene product as a stand-in for the process of interest.
Potency is read from the fitted curve at half-maximal effect.

For `C=C(C)C(=O)OCC(CC)CCCC` (stereo not drawn), the Potency entry was “inactive”. For `OCC1CO1` (stereo not drawn), the Potency result is “inactive”.

For the molecule `COC(=O)Nc1cccc(OC(=O)Nc2cccc(C)c2)c1`, the Potency is 13.7 µM (active) and inactive. As to `CC(C)(O)C(Cl)(Cl)Cl`, the Potency result is “inactive”.

As for `Cc1cc(Cl)ccc1N`, the Potency result was “inactive”.

As to `CN(C)N=O`, the Potency entry is “inactive”. For `O=C(O)COc1ccc(Cl)cc1Cl`, the Potency entry is “inactive”. With `BrCCc1ccccc1` the entry was “inactive”; with `Cc1ccc(N)cc1`, “inactive and 48.6 µM (active)”. Consider `O=C(O)c1cc(Oc2ccc(C(F)(F)F)cc2Cl)ccc1[N+](=O)[O-]`, for which the Potency entry is “inactive”. As to `ClCCN1CCOCC1`, the Potency entry is “inactive”. Consider `N#CC(c1ccccc1)c1ccccc1`, for which the Potency entry was “inactive”. With `Cn1c(N)nc2c3cccnc3ccc21` the entry was “inactive”; with `CCC(C)c1cc([N+](=O)[O-])cc([N+](=O)[O-])c1O` (stereo not drawn), “inactive”. On to `CCCCOCC1CO1` (stereo not drawn), for which the Potency entry was “inactive”.

On to `OC[P+](CO)(CO)CO`, for which the Potency result was “inactive”. In the case of `ClCc1ccccc1CCl`, the Potency was 61.1 µM (active).

With `CC(C)(c1ccc(OCC2CO2)cc1)c1ccc(OCC2CO2)cc1` (stereo not drawn), the Potency was 27.7 µM (active) and 27.3 µM (active). Regarding `c1ccc(C2CO2)cc1` (stereo not drawn), the Potency result was “inactive”. The entry for `Clc1ccc(C(Cl)(Cl)Cl)cn1` is “inactive”; for `N#Cc1cc([N+](=O)[O-])ccc1N` it is “inactive”; for `O=C1C2(Cl)C3(Cl)C4(Cl)C(Cl)(Cl)C5(Cl)C3(Cl)C1(Cl)C5(Cl)C24Cl` (stereo not drawn) it is “inactive”. For `c1nc[nH]n1`, the Potency result is “inactive”. The entry for `CCCCOC(=O)c1ccccc1C(=O)OCCCC` is “inactive”; for `CC(c1ccc(O)cc1)c1ccc(O)cc1` it is 64.3 µM (active) and inactive. On to `CN(CCO)CCO`, for which the Potency entry is “inactive”.

`Brc1ccc(Br)cc1`: the Potency result is “inactive”. Take `[N-]=[N+]=CC(=O)OC[C@H](N)C(=O)O`: the Potency result is “inactive”. For the molecule `CCCCCCCCCCCOC(=O)c1ccccc1C(=O)OCCCCCCCCCCC`, the Potency entry was “inactive”. Consider `Nc1cccc2ccccc12`, for which the Potency entry was “inactive and 61.1 µM (active)”. For `CC(=O)C(Cl)Cl`, the Potency entry was “inactive”. `CC(C)(O)C(=O)Nc1ccc([N+](=O)[O-])c(C(F)(F)F)c1`: the Potency result was “inactive”. On to `Nc1cc(Cl)cc(Cl)c1`, for which the Potency entry was “inactive”.
